Among the test systems are NCI-H23 lung; NCI-H226 lung; NCI-H322M lung; HOP-62 NSCLC; NCI-H460 lung; HOP-92 NSCLC; NCI-H522 lung; A549/ATCC NSCLC; 786-0 renal; COLO 205 colon; DU-145 prostate; K-562 leukemia; MALME-3M melanoma; MDA-MB-231 breast; RXF 393 renal; SF-268 CNS; SF-295 CNS; SF-539 CNS; UACC-257 melanoma; M14 melanoma.
What all share (experiment): NCI-60 one-dose screen, 48 h (100 = growth as untreated, 0 = no growth, -100 = all killed)
What all share (details): 10 µM unless noted

The panel holds about 83,000 compounds, 20% with a hit somewhere; the sample as a whole holds those more often.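 Treatment: one concentration, 48 hours, 96-well format. Scoring: percent growth, with anything below 10 considered active.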 Values without a mark were called inactive. Calls of active or inactive are those of the source.

For the compound `CCCCc1n(Cc2ccc3ccccc3n2)cc[n+]1Cc1ccc2ccccc2c1`, the growth with NCI-H23 lung was -1.01% (active); with NCI-H226 lung, 14.2%; in the test on NCI-H322M lung it was 30.6%; in the test on HOP-62 NSCLC it was 17.4%; in the test with NCI-H460 lung, 7.73% (active); in the test on HOP-92 NSCLC it was -33.9% (active). The growth was -8.22% (active) with NCI-H522 lung; 27% in the test on A549/ATCC NSCLC; 20.4% in the test with 786-0 renal; -74.2% (active) in the test on COLO 205 colon; 25.1% in the test with DU-145 prostate; 6.43% (active) with K-562 leukemia. Moreover, the growth in the test with MALME-3M melanoma was -22.2% (active); in the test on MDA-MB-231 breast, -29.2% (active); with RXF 393 renal, -14.3% (active); in the test with SF-268 CNS it was 19.3%; in the test on SF-295 CNS, 0.543% (active); with SF-539 CNS, 14.3%. Further, the figures for the growth in the test with UACC-257 melanoma and in the test on M14 melanoma were -32.7% (active) and -16.9% (active), respectively.
As for `O=C1C(=O)c2c(nc3ccc(Br)cn23)-c2ccccc21`, the growth is -38.7% (active) with NCI-H23 lung; -92.6% (active) in the test on NCI-H226 lung; -96.6% (active) in the test on NCI-H322M lung; -96.5% (active) with HOP-62 NSCLC; -63.2% (active) in the test on NCI-H460 lung; -75.3% (active) in the test on HOP-92 NSCLC. In addition, the growth in the test with NCI-H522 lung was -72.6% (active); in the test on A549/ATCC NSCLC it was -63.5% (active); with 786-0 renal, -96.9% (active); with COLO 205 colon it was -82.4% (active); with DU-145 prostate, -100% (active); with K-562 leukemia, -59.8% (active). Besides, the growth with MALME-3M melanoma was -97.9% (active); in the test on MDA-MB-231 breast, -20.1% (active); with RXF 393 renal, -94.1% (active); in the test with SF-268 CNS it was -71.7% (active); with SF-295 CNS it was -100% (active); in the test on SF-539 CNS, -99.1% (active). Moreover, the growth was -99% (active) in the test with UACC-257 melanoma and -92.9% (active) in the test with M14 melanoma.
`NC(N)=NC(N)=Nc1cc2ccccc2c2ccccc12`: the growth is 44.8% in the test on NCI-H23 lung; 54.3% with NCI-H226 lung; 53.3% in the test with NCI-H322M lung; 38.3% in the test on HOP-62 NSCLC; 21.9% in the test with NCI-H460 lung; -3.37% (active) in the test with HOP-92 NSCLC. Also, the growth in the test on NCI-H522 lung was 7.5% (active); in the test on A549/ATCC NSCLC, 41.1%; in the test with 786-0 renal it was 14.4%; with COLO 205 colon, -59% (active); in the test with DU-145 prostate, 56.3%; with K-562 leukemia, 5.89% (active). The growth is -8.45% (active) in the test on MALME-3M melanoma; 15.6% in the test on MDA-MB-231 breast; 36.3% in the test on RXF 393 renal; 48% in the test on SF-268 CNS; 53.3% in the test on SF-295 CNS; 59.9% in the test with SF-539 CNS. The results for the growth with UACC-257 melanoma and in the test on M14 melanoma were 74.4% and -33.4% (active), respectively.
Consider `COc1ccc(-c2[nH]c3ccc(OC)cc3c2C=C(C#N)C#N)cc1`, for which the growth in the test with NCI-H23 lung was 32.9%; with NCI-H226 lung, 59.7%; with NCI-H322M lung, 58.8%; in the test with HOP-62 NSCLC it was 32.5%; with NCI-H460 lung, 17.2%; in the test on HOP-92 NSCLC, 20.3%. The growth was -8.75% (active) in the test on NCI-H522 lung; 32.5% in the test on A549/ATCC NSCLC; 28.9% in the test with 786-0 renal; 5.59% (active) in the test on COLO 205 colon; 12.5% in the test with DU-145 prostate; 4.8% (active) in the test with K-562 leukemia. The growth with MALME-3M melanoma is 60%; in the test on MDA-MB-231 breast it was 53.7%; with RXF 393 renal, 34.4%; in the test on SF-268 CNS it was 52.7%; with SF-295 CNS, -47.1% (active); in the test with SF-539 CNS it was 23.2%. Further, the growth in the test on UACC-257 melanoma was 60.2%; in the test on M14 melanoma, -13.3% (active).
As to `C#C[C@@]1(O)[C@@H](CO)O[C@@H](n2cc(Cl)c3c(N)ncnc32)[C@@H]1O`, the growth was 0.604% (active) with NCI-H23 lung; 1.13% (active) with NCI-H226 lung; -3.01% (active) in the test with NCI-H322M lung; -4.82% (active) in the test on HOP-62 NSCLC; -19.1% (active) in the test with NCI-H460 lung; -27.1% (active) with HOP-92 NSCLC. Moreover, the growth in the test with NCI-H522 lung is -29% (active); in the test with A549/ATCC NSCLC it was -31.1% (active); in the test on 786-0 renal, -58.8% (active); in the test with COLO 205 colon, -39.4% (active); in the test on DU-145 prostate, 4.44% (active); with K-562 leukemia it was 4.99% (active). The growth with MALME-3M melanoma was -19.5% (active); with MDA-MB-231 breast, -6.34% (active); with RXF 393 renal, -33.4% (active); with SF-268 CNS, 15.3%; with SF-295 CNS, -26.8% (active); with SF-539 CNS, -54.3% (active). Also, the values for the growth with UACC-257 melanoma and with M14 melanoma were 40.9% and -25.8% (active), respectively.
As to `CS(=O)(=O)O[C@@H]1C(=O)N(c2cc3c4ccccc4ccc3c3ccccc23)[C@H]1c1ccc(F)cn1`, the growth in the test with NCI-H23 lung was 49.5%; in the test with NCI-H226 lung, 63.2%; in the test on NCI-H322M lung, 67%; in the test with HOP-62 NSCLC, 35.2%; with NCI-H460 lung, 16.4%; with HOP-92 NSCLC, 57%. Further, the growth was -19.9% (active) with NCI-H522 lung; 47.1% with A549/ATCC NSCLC; 26.2% in the test on 786-0 renal; 48.4% with COLO 205 colon; 11.5% in the test with DU-145 prostate; 10.3% with K-562 leukemia. Also, the growth with MALME-3M melanoma was 74.2%; in the test on MDA-MB-231 breast it was 50.1%; in the test with RXF 393 renal it was 18.6%; in the test with SF-268 CNS it was 43.4%; in the test with SF-295 CNS, 9.48% (active); in the test with SF-539 CNS, 15.7%. Further, the results for the growth in the test on UACC-257 melanoma and in the test on M14 melanoma were 41.7% and 30.2%, respectively.
As to `CC(=O)OCC1OC(OC2C(COC(C)=O)OC(OCCC[S-])C(OC(C)=O)C2OC(C)=O)C(OC(C)=O)C(OC(C)=O)C1OC(C)=O.[Au+].c1ccc(CN2[CH-]N(Cc3ccccc3)C(c3ccccc3)=C2c2ccccc2)cc1` (stereo not given), the growth with NCI-H23 lung is 12.1%; in the test with NCI-H226 lung, 25.3%; in the test with NCI-H322M lung it was 52%; in the test on HOP-62 NSCLC, 31.8%; in the test with NCI-H460 lung, 15%; with HOP-92 NSCLC, -11.4% (active). Further, the growth in the test with NCI-H522 lung was -30.8% (active); with A549/ATCC NSCLC, 23.2%; with 786-0 renal, 9.05% (active); in the test on COLO 205 colon, -37.4% (active); in the test on DU-145 prostate, 26.1%; in the test on K-562 leukemia, 4.75% (active). Besides, the growth with MALME-3M melanoma was -8.9% (active); with MDA-MB-231 breast, -34.7% (active); with RXF 393 renal, 25.7%; in the test on SF-268 CNS, 40.1%; in the test on SF-295 CNS, 7.32% (active); in the test with SF-539 CNS, 35.6%. Further, the growth in the test with UACC-257 melanoma is 12.5%; in the test with M14 melanoma, 25%.
